From PubChem BioAssay (NCI) come the findings set out here.

“And” between values parts separate entries of the source, which are not always exact repeats. Equal values may be shown once. The panel holds about 79,000 compounds, 15% with a hit somewhere; the sample as a whole holds those more often. Values without a mark were called inactive. The source made the active and inactive calls. No stated cut-off is given here; in the data, active means growth inhibition above about 70%; inactive means the rest.

The nature of assay [1]: NCI Yeast Anticancer Drug Screen. Data for the rad50 strain (AID 155).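 Further: 0% = growth of vehicle-only cultures of the same strain.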 The conditions noted are these: S. cerevisiae rad50 strain growth inhibition; at 50.0 µM; hits give high values. The gist of the method: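 Yeast carrying a defined DNA repair defect were exposed to test compounds, and growth was compared with vehicle-treated controls to give percent inhibition.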
Assay [2] in a line: NCI Yeast Anticancer Drug Screen. Data for the mec2-1 strain (AID 157). To be noted: S. cerevisiae mec2-1 strain, at 50.0 µM, hits give high values. In a few lines:
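Cells of the genetically defined mec2-1 yeast strain are incubated with test compound. Inhibition of growth is calculated against vehicle-treated controls.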

The nature of assay [3]: NCI Yeast Anticancer Drug Screen. Data for the sgs1 mgt1 strain (AID 161).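 Further: 0% = growth of cultures given vehicle only.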 The conditions noted are these: S. cerevisiae sgs1 mgt1 strain, at 50.0 µM, hits give high values. In a few lines: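 Mutant yeast exposed to compound; growth scored against vehicle-only wells.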
Assay [4] in a line: NCI Yeast Anticancer Drug Screen. Data for the cln2 rad14 strain (AID 165).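 Further: 0% = growth equal to vehicle treated cultures.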 To be noted: S. cerevisiae cln2 rad14 strain, at 50.0 µM, hits give high values. The gist of the method: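 The screen exposed genetically defined yeast (cln2 rad14) to test compounds and scored growth inhibition relative to vehicle-treated controls.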
Assay [5] in a line: NCI Yeast Anticancer Drug Screen. Data for the bub3 strain (AID 167). The conditions noted are these: S. cerevisiae bub3 mutant strain, at 50.0 µM, hits give high values. In a few lines:
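Compounds were applied to a genetically altered yeast strain carrying a cell-cycle control defect. Growth inhibition was scored against vehicle-treated controls.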

The nature of assay [6]: NCI Yeast Anticancer Drug Screen. Data for the mlh1 rad18 strain (AID 175). To be noted: S. cerevisiae mlh1 rad18 strain growth inhibition; at 50.0 µM; hits give high values. The gist of the method:
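Compound-treated yeast growth, normalised to vehicle controls. Strain bears defined DNA repair mutations.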

Regarding `Clc1cccc2c(N3CC3)cnnc12`, the growth inhibition in assay [1] is 17.6%; in assay [2], -1.3%; in assay [3], -13.3%; in assay [4], 1.4%; in assay [5] it was -16.6%; in assay [6], -2.55%.
For `CCC(C)C(CC)C(=O)NC(N)=O` (stereo unspecified), the growth inhibition in assay [1] is 4.4%; in assay [2], 4.55%; in assay [3], -11.4%; in assay [4], -1.35%; in assay [5] it was 8.5%; in assay [6] it was 0.95%.
In the case of `CC1(C)CN=C(Nc2ccc(F)c(F)c2)S1`, the growth inhibition in assay [1] was 4.3%; in assay [2], 3.8%; in assay [3] it was 12.1%; in assay [4], 15.3%; in assay [5], -12.8%; in assay [6] it was -19.6%.
As to `O=C(Cc1ccccc1)Nc1ccc(Cl)cc1C(=O)c1ccccc1`, the growth inhibition was 1.95% in assay [1]; 44.2% in assay [2]; 40.1% in assay [3]; -18.3% in assay [4]; 23.1% in assay [5]; 36.7% in assay [6].
As for `COP(=O)(Cc1ccccc1)OC`, the growth inhibition is -1% in assay [1]; 5.15% in assay [2]; -0.95% in assay [3]; -43.1% in assay [4]; 2.3% in assay [5]; -11.8% in assay [6].
`Nc1ccc([As](O)O)c(C(=O)O)c1`: the growth inhibition is -15.1% in assay [1]; -24.1% in assay [2]; -27.9% in assay [3]; -2.35% in assay [4]; -26.3% in assay [5]; -35.6% in assay [6].
`c1cc2c3c(cccc3c1)CC2`: the growth inhibition in assay [1] was -22.4%; in assay [2], 35.4%; in assay [3], -0.65%; in assay [4] it was -16.3%; in assay [5], 44.4%; in assay [6], -14.6%.
On to `Nc1ccccc1C(=O)O`, for which the growth inhibition in assay [1] is 15.3%; in assay [2] it was 18.4%; in assay [3] it was 0.7%; in assay [4], 8.6%; in assay [5], 18.4%; in assay [6], 3.8%.
As to `CCC1CN2CCC3(C(=O)Nc4ccccc43)C2CC1/C(=C/OC)C(=O)OC` (stereo unspecified), the growth inhibition was -1.8% in assay [1]; -12.3% in assay [2]; 7.85% in assay [3]; 2.55% in assay [4]; 13.7% in assay [5]; 12.4% in assay [6].
`CC(=O)[O][Pb]([CH3])([CH3])[CH3]`: the growth inhibition in assay [1] is -28%; in assay [2], -35.9%; in assay [3], -12.4%; in assay [4], 6.7%; in assay [5], -55.5%; in assay [6], -20.8%.
Regarding `CCCCN(CCCC)CC(O)c1ccc(Br)cc1` (stereo unspecified), the growth inhibition in assay [1] was 33.5%; in assay [2] it was 15.4%; in assay [3] it was 54%; in assay [4], 16.7%; in assay [5] it was 28.9%; in assay [6], 44.1%.
On to `NCCN.NCCN.O=C([O-])C(=O)[O-].[Cl-].[Co+3]`, for which the growth inhibition in assay [1] was -22.4%; in assay [2], -16.7%; in assay [3], -31.8%; in assay [4], -0.45%; in assay [5], -24.6%; in assay [6] it was -29.8%.
Take `O=c1c2cc(Br)cc(Br)c2[nH]c(=S)n1-c1ccccc1`: the growth inhibition in assay [1] was -2.45%; in assay [2], 31.4%; in assay [3], 21.5%; in assay [4], 21.4%; in assay [5], 27.6%; in assay [6] it was 19.8%.
For the molecule `CCOC(=O)CC(=O)C(F)(F)F.CCOC(=O)CC(=O)C(F)(F)F.[Ni]`, the growth inhibition in assay [1] was -21%; in assay [2], 14.4%; in assay [3], -12.2%; in assay [4] it was 24.4%; in assay [5], 12.6%; in assay [6] it was -0.95%.
With `c1ccc(C2=NC(c3ccccc3)N3CC23c2ccccc2)cc1` (stereo unspecified), the growth inhibition in assay [1] was 12.8%; in assay [2], 15.2%; in assay [3], 5.05%; in assay [4], -7.6%; in assay [5] it was 15.2%; in assay [6], 24.4%.
Turning to `Cc1nc(N)nc(N)c1CCCOc1ccc(NC(=O)c2cccc(S(=O)(=O)F)c2)cc1`, the growth inhibition in assay [1] was 33.2%; in assay [2], 25.9%; in assay [3], 15.4%; in assay [4], 19.2%; in assay [5] it was -4.45%; in assay [6] it was 30.4%.
In the case of `NCC1OC(OC2C(CO)OC(OC3C(O)C(N)CC(N)C3OC3OC(CN)C(O)C(O)C3N)C2O)C(N)C(O)C1O` (stereo unspecified), the growth inhibition was 6.1% in assay [1]; 2.3% in assay [2]; 10.3% in assay [3]; 3% in assay [4]; 15.4% in assay [5]; 6.8% in assay [6].
Consider `O=NN1CCCC1C(=O)O` (stereo unspecified), for which the growth inhibition in assay [1] is -10.8% and 0.75%; in assay [2], -16.6% and -11.8%; in assay [3], -14.2% and -12%; in assay [4], 10.1% and 3.9%; in assay [5] it was 3.45% and 1.65%; in assay [6], -14% and -2.15%.
As for `COc1ccc(C[As+](c2ccccc2)(c2ccccc2)c2ccccc2)cc1`, the growth inhibition in assay [1] is 97.8% (active); in assay [2] it was 98.3% (active); in assay [3], 97.4% (active); in assay [4], 97% (active); in assay [5] it was 93% (active); in assay [6], 97.2% (active).
`C[CH2][Pb]([CH2]C)([CH2]C)[n]1ccnc1`: the growth inhibition in assay [1] was -22.6%; in assay [2], -6.8%; in assay [3], -11.9%; in assay [4], -29.3%; in assay [5], -1.4%; in assay [6] it was -9%.
Take `[C-]#[O+].[C-]#[O+].[C-]#[O+].[C-]#[O+].[W].c1ccc([PH+](CC[PH+](c2ccccc2)c2ccccc2)c2ccccc2)cc1`: the growth inhibition is -2.9% in assay [1]; 5.2% in assay [2]; -10.4% in assay [3]; -8% in assay [4]; -7.5% in assay [5]; 8.95% in assay [6].
As for `O=C(NC1CCCCC1)c1c(O)[nH]c(=S)[nH]c1=O`, the growth inhibition was -20.4% in assay [1]; -0.3% in assay [2]; 14.8% in assay [3]; 12.2% in assay [4]; -4.9% in assay [5]; -0.55% in assay [6].
On to `O=C1CCC(=O)N1[N+](=O)[O-]`, for which the growth inhibition in assay [1] was -17.2%; in assay [2], -10.2%; in assay [3], -18.8%; in assay [4] it was 2.95%; in assay [5] it was -2.45%; in assay [6], -16%.
With `NC(=S)Nc1ccccc1`, the growth inhibition in assay [1] was 9.75%; in assay [2], -18%; in assay [3], -24.4%; in assay [4], -11.1%; in assay [5] it was 8.65%; in assay [6], 5.6%.
For `Nc1n[nH][nH]c1=O`, the growth inhibition in assay [1] is -29.5%; in assay [2], -26.1%; in assay [3] it was -13.9%; in assay [4] it was -20.4%; in assay [5] it was -0.7%; in assay [6], -12.1%.
For the molecule `O=S(=O)(O)O.[W]`, the growth inhibition in assay [1] was 27.2%; in assay [2], -7.55%; in assay [3], 14.3%; in assay [4], -5.65%; in assay [5] it was 18%; in assay [6] it was -8.95%.
As to `CN(C)C(=O)Sc1ccc(S(=O)(=O)F)c(Cl)c1Cl`, the growth inhibition in assay [1] is 26.4%; in assay [2], 13.3%; in assay [3], 31.1%; in assay [4], 21.9%; in assay [5] it was 3.25%; in assay [6], 24.6%.
With `COC[C@]12CN(C=O)[C@H]3C4[C@H](OC)[C@H]1C3([C@@H](OC)C[C@H]2O)[C@@H]1C[C@@]2(O)[C@H](OC(=O)c3ccccc3)[C@@H]1[C@]4(OC(C)=O)[C@@H](O)[C@@H]2OC`, the growth inhibition is 9.45% in assay [1]; 14.4% in assay [2]; -13.8% in assay [3]; -2.2% in assay [4]; 0.2% in assay [5]; 25.6% in assay [6].
As for `CC[As](CC)SCC1OC(OC(C)=O)C(OC(C)=O)C(OC(C)=O)C1OC(C)=O` (stereo unspecified), the growth inhibition in assay [1] is 99.1% (active); in assay [2] it was 98.5% (active); in assay [3], 68.2%; in assay [4] it was 99.5% (active); in assay [5], 65.8%; in assay [6], 98.9% (active).
For `Oc1cccc2cccnc12.[Cr]`, the growth inhibition in assay [1] is 6%; in assay [2], -0.65%; in assay [3], -7.65%; in assay [4], -7%; in assay [5] it was -16.9%; in assay [6], -9.65%.
For the molecule `C[N+](C)(C)CC1CCCCCCCCCCC1=O` (stereo unspecified), the growth inhibition was -4.85% in assay [1]; -10.4% in assay [2]; -25.2% in assay [3]; 7.75% in assay [4]; -16.4% in assay [5]; -9.75% in assay [6].
As to `Cc1cccc(C(=O)[O][Pb]([CH3])([CH3])[CH3])c1`, the growth inhibition in assay [1] is 16.1%; in assay [2], -53.7%; in assay [3] it was 21%; in assay [4] it was -20%; in assay [5], -9.65%; in assay [6], 36.2%.
Regarding `CCOc1ccc2c(N/N=C/c3ccc(N(CCCl)CCCl)cc3)cc(C)nc2c1`, the growth inhibition in assay [1] was 96.3% (active); in assay [2] it was 97.6% (active); in assay [3], 97.3% (active); in assay [4], 97.8% (active); in assay [5], 95.7% (active); in assay [6] it was 96.3% (active).
Consider `NC(N)=NCCN=C(N)N`, for which the growth inhibition in assay [1] is -2.7%; in assay [2], -30.1%; in assay [3] it was -29.6%; in assay [4], -24.1%; in assay [5], -53.2%; in assay [6], -9.15%.
As for `CC[N+](CC)(CC)CC`, the growth inhibition in assay [1] was -16.7% and -6.2%; in assay [2] it was 2.1% and -17.7%; in assay [3], 6.6% and -1.6%; in assay [4], -10.4% and 2.05%; in assay [5] it was 0.8% and -1.3%; in assay [6] it was -15.8% and -4.9%.
Take `O=C([O-])C[OH+]c1ccc(Cl)cc1Cl.O=C([O-])C[OH+]c1ccc(Cl)cc1Cl.[Ni+2]`: the growth inhibition in assay [1] is 10.3%; in assay [2], 21.6%; in assay [3] it was 18.9%; in assay [4], 3.1%; in assay [5] it was 3.85%; in assay [6], 41.5%.
